Data from PubChem BioAssay (NCATS).
Results filed as inconclusive are left out. Active and inactive are the calls of the source. Calls come from the whole dose curve; as a rule, active = well fitted inhibition curve with a large enough effect; inconclusive = small, poorly fitted or top-dose-only effect; inactive = flat fitted curve, though single readings scatter.

Columns and labels:
Test in all cases: qHTS profiling for inhibitors of Plasmodium falciparum proliferation (AID 504749); note: nearly all actives have a fitted effect of over 60% in size
Conditions in all cases: P. falciparum in erythrocytes, SYBR Green DNA, 72 h; series mostly up to 28.7 µM
[1] = tested on: CP268
Method in brief: (§1)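 Infected RBCs, 0.3% parasitemia/2.5% Hct final; cpd 72 h, 37 C, 5% CO2; lysis buffer with saponin/triton/SYBR Green I, o/n RT dark; FI 485/535; norm. to artemisinin (0.29 uM) and DMSO.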

[2] = tested on: CP269
Method in brief: as §1

[3] = tested on: CP286
Method in brief: as §1

[4] = tested on: CP291
Method in brief: as §1

[5] = tested on: CP297
Method in brief: as §1

[6] = tested on: CP305
Method in brief: as §1

[7] = tested on: CP315
Method in brief: as §1

[8] = tested on: CP325
Method in brief: as §1

[9] = tested on: CP329
Method in brief: as §1

[10] = tested on: CP335
Method in brief: as §1

[11] = tested on: DFO2036
Method in brief: as §1

[12] = tested on: DIV14
Method in brief: as §1

[13] = tested on: DIV17
Method in brief: as §1

[14] = tested on: DIV30
Method in brief: as §1

[15] = tested on: Dd2
Method in brief: as §1

[16] = tested on: ECU
Method in brief: as §1

[17] = tested on: FAB9
Method in brief: as §1

[18] = tested on: GB4
Method in brief: as §1

[19] = tested on: HB3
Method in brief: as §1

[20] = tested on: ICS
Method in brief: as §1

[21] = tested on: JCK
Method in brief: as §1

[22] = tested on: N140
Method in brief: as §1

[23] = tested on: P93_24
Method in brief: as §1

[24] = tested on: P94_40
Method in brief: as §1

[25] = tested on: PAD
Method in brief: as §1

[26] = tested on: PC15
Method in brief: as §1

[27] = tested on: PC26
Method in brief: as §1

[28] = tested on: PC49
Method in brief: as §1

[29] = tested on: SC27B
Method in brief: as §1

[30] = tested on: TAB109
Method in brief: as §1

[31] = tested on: TAB113
Method in brief: as §1

[32] = tested on: TAB165
Method in brief: as §1

[33] = tested on: W2
Method in brief: as §1

Measured: Potency

Cc1cn([C@H]2CC(F)[C@@H](CO)O2)c(=O)[nH]c1=O (stereo partly drawn)
inactive: all assays above
